This note sets out measurements from publication PMC4336329 (PLoS ONE, 2015).

SMILES strings stand for the structures. In all, about 310,000 compounds went through this assay and about 14,000 (4.5%) showed an effect of 50% or more. Effects have a minus sign here. The sample holds strong results, similar compounds and a random draw of the others, so the mix is not that of the screen.
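Also: peak tail current of the secondary pulse compared with the same well before compound.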

human ether-à-go-go-related gene (hERG) potassium channel, sequence (Q12809 whole entry, looked up): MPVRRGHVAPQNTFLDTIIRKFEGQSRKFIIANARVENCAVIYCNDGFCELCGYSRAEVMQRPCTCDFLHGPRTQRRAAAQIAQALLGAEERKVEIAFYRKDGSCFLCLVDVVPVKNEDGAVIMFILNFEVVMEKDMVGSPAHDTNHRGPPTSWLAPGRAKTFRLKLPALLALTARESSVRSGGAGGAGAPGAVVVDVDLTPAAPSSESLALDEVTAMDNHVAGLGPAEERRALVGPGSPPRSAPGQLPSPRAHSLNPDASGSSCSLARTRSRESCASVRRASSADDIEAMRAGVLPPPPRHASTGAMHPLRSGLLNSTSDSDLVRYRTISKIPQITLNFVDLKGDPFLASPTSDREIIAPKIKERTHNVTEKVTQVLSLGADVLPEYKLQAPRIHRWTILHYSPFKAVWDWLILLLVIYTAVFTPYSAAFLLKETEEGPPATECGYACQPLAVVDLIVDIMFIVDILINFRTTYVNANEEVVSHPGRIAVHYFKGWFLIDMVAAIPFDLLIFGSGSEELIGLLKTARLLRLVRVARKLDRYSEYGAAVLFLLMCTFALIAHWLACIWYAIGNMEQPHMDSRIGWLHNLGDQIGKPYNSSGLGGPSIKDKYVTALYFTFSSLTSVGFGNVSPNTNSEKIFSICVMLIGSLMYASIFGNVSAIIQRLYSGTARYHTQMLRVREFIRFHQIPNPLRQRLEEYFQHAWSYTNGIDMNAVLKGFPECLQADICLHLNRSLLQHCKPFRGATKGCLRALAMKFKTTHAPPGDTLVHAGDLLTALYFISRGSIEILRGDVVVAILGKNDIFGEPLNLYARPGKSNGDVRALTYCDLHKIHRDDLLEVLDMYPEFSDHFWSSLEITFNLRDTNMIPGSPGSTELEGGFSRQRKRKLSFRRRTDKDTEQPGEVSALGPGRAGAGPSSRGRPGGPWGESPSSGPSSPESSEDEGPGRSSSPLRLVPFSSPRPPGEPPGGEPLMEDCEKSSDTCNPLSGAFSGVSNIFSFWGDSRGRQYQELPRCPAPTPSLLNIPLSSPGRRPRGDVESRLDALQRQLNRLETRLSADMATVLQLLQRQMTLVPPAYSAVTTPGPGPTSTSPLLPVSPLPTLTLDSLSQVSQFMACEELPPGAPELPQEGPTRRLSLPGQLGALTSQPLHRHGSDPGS

The target of this assay is human ether-à-go-go-related gene (hERG) potassium channel (human, UniProt Q12809). Description: primary screen, population patch clamp on CHO cells stably expressing hERG; higher = less effect of the substance. As for the experimental part:
Briefly, Chinese hamster ovary (CHO) cells stably expressing the hERG channel were dislodged from tissue culture flasks and dispensed into PPC plates. […] During the recording, background leak currents were estimated by a 100 ms step to -80 mV from an initial holding potential of -70 mV and subtracted from the subsequent current measurement. The campaign was conducted in two phases using slight differences in recording protocol. In the first phase, the initial voltage pulse used a 100 ms step to -30 mV from a holding potential of -70 mV, a 2 s conditioning step to +25 mV, and a 2 s test step to -30 mV. During the second phase of the screen, the potential during the conditioning step was raised to +45 mV. In both phases of the campaign, a secondary voltage pulse was applied using the same parameters as the second phase initial pulse. The initial and secondary pulses were applied in the absence of compound, and upon application of 1 μM and 10 μM test concentrations. […]
As for `CCN(CC)CCSc1nc(O)c(-c2ccccc2)c(=O)n1-c1ccccc1.Cl`, the “hERG current change (%, negative = inhibition) at 10uM” value was 12.1%. Consider `CCC1Sc2ccc(S(=O)(=O)CCC(=O)NC3CCCCCC3)cc2NC1=O` (centres unmarked), for which the “hERG current change (%, negative = inhibition) at 10uM” value is 16.1%. Then `CCOC(=O)c1c(NC(=O)COc2ccccc2OCC)sc2c1CC(C)(C)NC2(C)C`, with 13.3%. Next, `CN1CCN(CCC(=O)N2c3ccccc3Sc3ccc(Cl)cc32)CC1`: -48.9%; `C=COCCn1c(=N)n(CCC)c2ccccc21.Cl`: -28.3%; `CC(=O)c1ccc(NC(=S)N(Cc2ccccc2)C(C)C2CC2)cc1` (centres unmarked): 5.51%.

With `COc1cc(NC(=O)C2CCC(CNc3c(N4CCC(C)CC4)c(=O)c3=O)CC2)cc(OC)c1` (centres unmarked), the “hERG current change (%, negative = inhibition) at 10uM” value was 16.7%. In the case of `C/C(=N\O)c1ccc2c(c1)OCCO2`, the “hERG current change (%, negative = inhibition) at 10uM” value is recorded as 14.3%. Next, `COc1cccc(C(c2nnnn2Cc2ccc(F)cc2)N2CCC(C(N)=O)CC2)c1OC` (centres unmarked): -24.8%. With `Cc1ccc(SCC(=O)NC2CC2)cc1`, the “hERG current change (%, negative = inhibition) at 10uM” value turned out to be 13.3%.

Consider `Cc1cccc(Cn2c(SCC(=O)Nc3ccccc3)nc3c2c(=O)[nH]c(=O)n3C)c1`, for which the “hERG current change (%, negative = inhibition) at 10uM” value is -30.2%.

As for `CN1CCN(S(=O)(=O)c2cccc(C(=O)N(Cc3ccccc3)c3ccccc3)c2)CC1`, the “hERG current change (%, negative = inhibition) at 10uM” value is -19.9%. Then `Cc1ccc(-c2cnn(-c3cccc([N+](=O)[O-])c3)c2N)cc1`, with -24.1%; and `C/C=C(/C)C(=O)O[C@@H]1[C@H](OC(C)=O)c2c(ccc3ccc(=O)oc23)OC1(C)C`, with -36%; and `c1ccc2c(c1)Sc1ccccc1N2CC1CN2CCC1CC2` (centres unmarked), with -53.1%. As for `CN1CCCC(C(O)(c2ccccc2)c2ccccc2)C1` (centres unmarked), the “hERG current change (%, negative = inhibition) at 10uM” value was 16.3%. With `Cc1coc2cc3oc(=O)c(CCC(=O)N4CCC(C(=O)O)(c5ccccc5)CC4)c(C)c3cc12`, the “hERG current change (%, negative = inhibition) at 10uM” value stood at 0.933%. As for `O=C(CN1C(=O)S/C(=C\c2ccc(O)c([N+](=O)[O-])c2)C1=O)Nc1ccc(N2CCOCC2)cc1`, the “hERG current change (%, negative = inhibition) at 10uM” value is 12.2%.

With `CCOC(=O)CSc1ccc2nnc(-c3cccs3)n2n1`, the “hERG current change (%, negative = inhibition) at 10uM” value is given as -51.2%. As to `CCn1c(COc2cc(C)ccc2C(C)C)nnc1SCC(=O)Nc1nccs1`, the “hERG current change (%, negative = inhibition) at 10uM” value is reported as 5.52%. Regarding `Cc1ccc(-c2cn(CCN)c(-c3ccc(Cl)nc3)n2)cc1`, the “hERG current change (%, negative = inhibition) at 10uM” value is -21.7%. Regarding `O=C(NCCc1ccc(Cl)cc1)C1CCCN(S(=O)(=O)N2CCCCCC2)C1` (centres unmarked), the “hERG current change (%, negative = inhibition) at 10uM” value was -18.7%. For the compound `O=C(COc1ccc(Cl)cc1)NCCSCc1cccc(Cl)c1`, the “hERG current change (%, negative = inhibition) at 10uM” value is -13.5%. Consider `Cc1ccc(S(=O)(=O)c2cc3c(=O)n4ccccc4nc3n(Cc3ccco3)c2=N)cc1`, for which the “hERG current change (%, negative = inhibition) at 10uM” value is recorded as -11.2%. For `CC1CCCCN1CCCNC(=O)c1cc(Br)c(Br)[nH]1` (centres unmarked), the “hERG current change (%, negative = inhibition) at 10uM” value is -64.9%.

On to `O=C(NCCCn1ccnc1)/C(=C\c1cccs1)NC(=O)c1ccccc1`, for which the “hERG current change (%, negative = inhibition) at 10uM” value was -69%.

As to `c1ccc(C2=Nc3cccnc3C(c3ccccc3)=NN2)cc1`, the “hERG current change (%, negative = inhibition) at 10uM” value is recorded as 15.9%.

Consider `O=C(NC1CC2CCCC(C1)N2C(=O)Nc1ccccc1)C1CC1` (centres unmarked), for which the “hERG current change (%, negative = inhibition) at 10uM” value is given as 6.44%. With `Cc1nn(C)c(C)c1S(=O)(=O)N(CC(=O)NCCCN1CC(C)CC(C)C1)c1ccc(C(C)C)cc1` (centres unmarked), the “hERG current change (%, negative = inhibition) at 10uM” value is listed as -66.4%. Next, `CCOc1cc(Br)ccc1S(=O)(=O)N1CCC(C(N)=O)CC1`: -5.26%.

In the case of `Cc1c(NC(=O)CCC2CCCCC2)cc(C(=O)N2CCOCC2)cc1[N+](=O)[O-]`, the “hERG current change (%, negative = inhibition) at 10uM” value is -10.2%. For `Cn1cc(CN2CCCC(C(=O)c3ccc(-c4ccccc4)c(F)c3)C2)cn1` (centres unmarked), the “hERG current change (%, negative = inhibition) at 10uM” value was -55.4%.

`Cc1cc2oc(=O)cc(CN3CCN(C/C=C/c4ccccc4)CC3)c2cc1O`: the “hERG current change (%, negative = inhibition) at 10uM” value was -80.9%. For the compound `CC(=O)Nc1ccc(NC(=O)c2oc3cc(C)c(C)cc3c2C)cc1`, the “hERG current change (%, negative = inhibition) at 10uM” value is 7.5%. Take `CCn1c2ccccc2c2cc(CC(N)=O)ccc21`: the “hERG current change (%, negative = inhibition) at 10uM” value was found to be 5.3%. Next, `CCOc1ccc(/C=N/NC(=O)c2ccc(O)cc2)cc1CN1CC2CC(C1)c1cccc(=O)n1C2` (centres unmarked): 4.7%. For `O=C(c1ccc(CS(=O)Cc2ccc(Cl)cc2)o1)N1CCN(c2ccccc2F)CC1` (centres unmarked), the “hERG current change (%, negative = inhibition) at 10uM” value is given as -55.8%.

On to `CN(C(=O)COC(=O)C12CC3CC(CC(Cl)(C3)C1)C2)C1(C#N)CCCCC1`, for which the “hERG current change (%, negative = inhibition) at 10uM” value was -53.5%. Next, `O=C(CSc1nc2ccc(Cl)cc2[nH]1)c1c[nH]c2ccccc12`: 26.8%; `COc1cccc(C(=O)N2CCN(C(=O)c3cccc(F)c3)CC2)c1`: -0.0938%.

As to `O=C(/C=C/c1ccc(Cl)cc1)N1CCN(Cc2ccccc2)CC1`, the “hERG current change (%, negative = inhibition) at 10uM” value is reported as -35.6%. As to `O=C(O)C(=O)O.OC(CNC1CCCCCCC1)c1ccccc1` (centres unmarked), the “hERG current change (%, negative = inhibition) at 10uM” value is reported as 2.95%.

For the compound `O=C(CN1CCN(Cc2ccccc2F)C1=O)NC1CCCC1`, the “hERG current change (%, negative = inhibition) at 10uM” value came out at 1.87%. For the compound `Cn1c(=O)cc(OCCCC(=O)Nc2cccnc2)c2ccccc21`, the “hERG current change (%, negative = inhibition) at 10uM” value is on record as 0.169%. Take `Cc1cccc(NC(=O)CN2CCCCCC2)c1`: the “hERG current change (%, negative = inhibition) at 10uM” value was 7.69%.

As for `COc1ccc2cc(C(=O)C3CCCN(Cc4cnc(N5CCOCC5)s4)C3)ccc2c1` (centres unmarked), the “hERG current change (%, negative = inhibition) at 10uM” value is 14.6%. For the compound `COc1ccc([N+](=O)[O-])cc1NC(=O)Nc1ccc(OC)c(OC)c1`, the “hERG current change (%, negative = inhibition) at 10uM” value is given as 8.37%. Then `CCc1nnc(NC(=O)c2cccs2)s1`, with 9.54%; and `Cc1sc2ncnc(N/N=C/c3ccccc3O)c2c1C`, with -1.58%; and `CCCCNC(=O)[C@H](Cc1c[nH]c2ccccc12)NC(=O)c1ccccc1Cl`, with -8.26%. Consider `CCCCCn1cnnc1SCC(=O)c1ccc2c(c1)OCO2`, for which the “hERG current change (%, negative = inhibition) at 10uM” value was -27.9%. As for `Cc1ccn2c(NC(=O)c3cccs3)c(-c3ccccc3)nc2c1`, the “hERG current change (%, negative = inhibition) at 10uM” value was -0.701%.

For `CCOc1ccc(NC(=O)CN(C)C(=O)c2ccccc2Cc2ccccc2)cc1OCC`, the “hERG current change (%, negative = inhibition) at 10uM” value was -14%. Then `CCC(Sc1ccc2nnc(CCNS(=O)(=O)c3ccc(OC)cc3)n2n1)C(=O)OC` (centres unmarked), with -10.7%. For the compound `COc1ccc(/C=C(/NC(=O)c2ccc([N+](=O)[O-])cc2)C(=O)NCCCN(C)C)cc1`, the “hERG current change (%, negative = inhibition) at 10uM” value is -93.4%.

Consider `CC(=NCCCn1ccnc1)c1c(C)[nH]n(-c2ccc([N+](=O)[O-])cc2)c1=O`, for which the “hERG current change (%, negative = inhibition) at 10uM” value is reported as -69.3%.
